The source of these data is PubChem BioAssay (NCI).

Structures are written as SMILES. Compounds without any hit were thinned out: in the full panel of roughly 83,000, 20% have a hit.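 96-well plates, one dose, 48 hours. Percent growth reported; active if below 10.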 Unmarked numbers belong to inactive results. Activity calls are given as the source filed them.

Experiment in all cases: NCI-60 one-dose screen, 48 h (100 = growth as untreated, 0 = no growth, -100 = all killed)
Common to all, as to settings: 10 µM unless noted

Assay [1] has as its system T-47D breast.
The subject of assay [2] is BT-549 breast.
Assay [3] has as its system MDA-MB-435 melanoma.
The subject of assay [4] is SW-620 colon.
For assay [5], the system named is MCF7 breast.
The subject of assay [6] is HCT-116 colon.
In assay [7] the test system is HCC-2998 colon.
Assay [8] has as its system KM12 colon.

Consider `CCCCCN(CCCCC)CCCNc1c2c(nc3ccc(Cl)cc13)CCCC2`, for which the growth was 38.1% in assay [1]; 36.2% in assay [2]; 66.4% in assay [3]; 33.5% in assay [4]; 35.5% in assay [5]; 5.37% (active) in assay [6]. In addition, the growth in assay [7] was 16.3%; in assay [8], 55.5%.

Turning to `C(=C1c2ccccc2-c2ccccc21)c1ccccn1`, the growth in assay [1] is 63.8%; in assay [2] it was 58.8%; in assay [3], -7.78% (active); in assay [4] it was 32.7%; in assay [5], 38%; in assay [6], 43.5%. The growth is 80.6% in assay [7] and 39.6% in assay [8].

Turning to `CC1CN(/N=C/c2ccc([N+](=O)[O-])o2)C(=N)O1` (centres undefined), the growth is 117% in assay [1]; 117% in assay [2]; 100% in assay [3]; 98.2% in assay [4]; 84.8% in assay [5]; 95.6% in assay [6]. The growth in assay [7] is 98.3%; in assay [8] it was 91.7%.

For `CCOC(=O)c1sc(NC(=O)COc2cccc(/C=C3\CCc4cc(OC)ccc4C3=O)c2)nc1C`, the growth in assay [1] was 84.8%; in assay [2] it was -23.3% (active); in assay [3] it was 8.01% (active); in assay [4] it was 36.4%; in assay [5] it was 18.9%; in assay [6], 46.5%. Also, the growth in assay [7] is 32.3%; in assay [8], 34.7%.

In the case of `NS(=O)(=O)c1ccc(-n2nc(-c3ccc(Br)cc3)ccc2=O)cc1`, the growth in assay [1] is 77% [100 µM]; in assay [2], 38.6% [100 µM]; in assay [3], 0.0656% [100 µM] (active); in assay [4], 63% [100 µM]; in assay [5], 74.8% [100 µM]; in assay [6], 34.8% [100 µM]. Besides, the growth in assay [7] is 91.9% [100 µM]; in assay [8], 49.6% [100 µM].

`N=C1c2nc3n(c2C(=O)c2nc4n(c21)CCCCC4)CCCCC3`: the growth in assay [1] was 116%; in assay [2], 110%; in assay [3], 111%; in assay [4] it was 105%; in assay [5], 94.5%; in assay [6], 107%. Moreover, the figures for the growth in assay [7] and in assay [8] were 112% and 106%, respectively.

Consider `O=C1OC2(c3ccccc31)c1ccccc1-c1ccccc12`, for which the growth in assay [1] was 90.1%; in assay [2], 82.7%; in assay [3] it was -26.9% (active); in assay [4], 78.4%; in assay [5], 52.4%; in assay [6], 54.4%. Besides, the growth is 88.4% in assay [7] and 51.6% in assay [8].

For the molecule `Cc1nn(-c2ccccc2)cc1/C=C1\SC(N2CCCCC2)=NC1=O`, the growth was 82.4% in assay [1]; 88.2% in assay [2]; 92% in assay [3]; 79.8% in assay [4]; 55.8% in assay [5]; 46.7% in assay [6]. The growth in assay [7] is 94.5%; in assay [8], 103%.

As for `O=[N+]([O-])c1ccc(N=Nc2c(Cl)cc(O)cc2Cl)cc1`, the growth in assay [1] is 4.24% (active); in assay [2], -33.6% (active); in assay [3], -24.4% (active); in assay [4], -10% (active); in assay [5] it was 1.11% (active); in assay [6] it was -57.2% (active). Further, the growth in assay [7] is 5.82% (active); in assay [8], -39.8% (active).

As to `Cc1ccc(-c2cc(-c3ccccc3)n(-c3ccccc3)n2)cc1`, the growth in assay [1] was 74.6%; in assay [2], 101%; in assay [3], 89%; in assay [4], 99.9%; in assay [5] it was 97.5%; in assay [6], 29.9%. Also, the growth is 99.1% in assay [7] and 106% in assay [8].

On to `Nc1nc(Nc2ccccc2SSc2ccccc2Nc2nc(N)nc(-c3cccc(Cl)c3)n2)nc(-c2cccc(Cl)c2)n1`, for which the growth in assay [1] was 68.9%; in assay [2] it was 94.3%; in assay [3] it was 101%; in assay [4], 104%; in assay [5], 82.8%; in assay [6], 90.9%. Moreover, the growth in assay [7] was 110%; in assay [8], 77%.

`Nc1ccc(N=Nc2ccccc2)cc1[N+](=O)[O-]`: the growth in assay [1] was 59.8%; in assay [2] it was 85.4%; in assay [3], 101%; in assay [4], 93.1%; in assay [5] it was 24.1%; in assay [6], 91.4%. Besides, the growth was 103% in assay [7] and 53.2% in assay [8].

Consider `O=C(Nc1cccc(Cl)c1)Nc1cccc(Cl)c1`, for which the growth is 19.4% in assay [1]; 96.7% in assay [2]; 88.8% in assay [3]; 81% in assay [4]; 64.3% in assay [5]; 42.5% in assay [6]. Further, the growth in assay [7] was 72.6%; in assay [8], 43.6%.

On to `O=C(Nc1nc2c(C(F)(F)F)cccc2s1)c1cc(Cl)ccc1O`, for which the growth in assay [1] is -1.67% (active); in assay [2], -13.4% (active); in assay [3], 5.71% (active); in assay [4], 12.2%; in assay [5] it was 7.63% (active); in assay [6], -1.3% (active). Besides, the growth in assay [7] is 19.3%; in assay [8], 10.5%.

With `COc1cc(C2=NN(C=O)C(c3cccc(Nc4ccnc5cc(Cl)ccc45)c3)C2)cc(OC)c1OC` (centres undefined), the growth in assay [1] was 63.2%; in assay [2], 61.5%; in assay [3], 84.5%; in assay [4], 88.6%; in assay [5] it was 68.8%; in assay [6], 62.6%. In addition, the growth in assay [7] is 107%; in assay [8], 91%.

As to `O=C(O)CCC(=O)OC[C@@H](NC(=O)C(Cl)Cl)[C@H](O)c1ccc([N+](=O)[O-])cc1`, the growth in assay [1] is 95%; in assay [2], 89.6%; in assay [3], 101%; in assay [4], 108%; in assay [5], 97.2%; in assay [6] it was 92.3%. The growth in assay [7] is 100%; in assay [8] it was 103%.

Consider `CSc1nc2nc3c(c(-c4ccc(C)cc4)c2c(=O)[nH]1)CN(C)C/C3=C\c1ccc(C)cc1`, for which the growth in assay [1] was 103%; in assay [2], 114%; in assay [3] it was 91.8%; in assay [4], 103%; in assay [5], 87%; in assay [6], 101%. The growth in assay [7] is 96.5%; in assay [8] it was 101%.

`O=C(CN1CCN(c2ccc(Cl)cc2)CC1)N1CCN(c2nnc(-c3ccccc3)c(-c3ccccc3)n2)CC1`: the growth was 19.7% in assay [1]; 44.9% in assay [2]; 48.8% in assay [3]; 46.9% in assay [4]; 20.9% in assay [5]; 16.7% in assay [6]. For the same molecule, the growth in assay [7] was 56.9%; in assay [8], 36.6%.

For `O=c1c2c(=NCCCN3CCCC3)cc3c(=O)n(CCCN4CCCC4)c(=O)c4c(NCCCN5CCCC5)cc(c(O)n1CCCN1CCCC1)c2c4-3`, the growth in assay [1] was -6.25% (active); in assay [2], -29.9% (active); in assay [3], -62.4% (active); in assay [4] it was -3.24% (active); in assay [5], 0.241% (active); in assay [6], 2.72% (active). The figures for the growth in assay [7] and in assay [8] were -43.1% (active) and 0.818% (active), respectively.

`NC(=NCCCCCCN=C(N)/N=C(\N)Nc1ccc(Cl)cc1)/N=C(\N)Nc1ccc(Cl)cc1`: the growth was 19.3% in assay [1]; 10.6% in assay [2]; 18.3% in assay [3]; 23.4% in assay [4]; 7.79% (active) in assay [5]; 13.5% in assay [6]. Besides, the growth in assay [7] is 15.3%; in assay [8], -12% (active).

With `CCOC(=O)/C=C1/SC(=Nc2ccc(C#N)cc2)N(Cc2ccco2)C1=O`, the growth is 12.1% in assay [1]; 44.8% in assay [2]; 50.5% in assay [3]; 12% in assay [4]; 12.6% in assay [5]; -61.6% (active) in assay [6]. The growth in assay [7] was 64.7%; in assay [8], 60.9%.

With `C[C@@H]1[C@H]2[C@H](C=C3[C@@H]4CC[C@H]5Cc6nc7c(nc6C[C@]5(C)[C@H]4C[C@@H](O)[C@@]32C)C[C@@H]2CC[C@H]3C4=C[C@@H]5O[C@@]6(CC[C@](C)(CO)O6)[C@@H](C)[C@@]5(O)[C@@]4(C)[C@H](O)C[C@@H]3[C@@]2(C)C7)O[C@]12CCC(C)(C)O2`, the growth was 7.03% (active) in assay [1]; 3.41% (active) in assay [2]; 51.8% in assay [3]; 8.02% (active) in assay [4]; 15.5% in assay [5]; 9.68% (active) in assay [6]. Further, the growth was 66.5% in assay [7] and 28.7% in assay [8].

On to `Clc1ccc(C2=NN(c3ccc(Cl)cc3)C(c3cccc(Nc4ccnc5cc(Cl)ccc45)c3)C2)cc1` (centres undefined), for which the growth in assay [1] is 79.8%; in assay [2], 68.4%; in assay [3], 99.2%; in assay [4], 90%; in assay [5], 81.9%; in assay [6] it was 55%. The growth was 94% in assay [7] and 85.2% in assay [8].

Take `Oc1ccccc1/C=N/N1CCCCCC1`: the growth in assay [1] was 102%; in assay [2], 97.9%; in assay [3], 99.9%; in assay [4] it was 108%; in assay [5], 83.8%; in assay [6] it was 102%. The growth in assay [7] is 95.8%; in assay [8], 103%.

Regarding `Cc1cc(Br)c(C)cc1Br`, the growth was 92.5% in assay [1]; 99.9% in assay [2]; 99.8% in assay [3]; 108% in assay [4]; 98.2% in assay [5]; 99.1% in assay [6]. Also, the growth in assay [7] was 115%; in assay [8], 103%.

In the case of `CCCCCCCCCCOC(C)=O`, the growth in assay [1] is 100%; in assay [2], 118%; in assay [3], 106%; in assay [4], 106%; in assay [5], 93.6%; in assay [6] it was 112%. In addition, the growth in assay [7] was 109%; in assay [8], 113%.

For `N#Cc1ccc(-c2csc(Nc3ccc4nc5n(c(=O)c4c3)CCC5)n2)cc1`, the growth in assay [1] was 102%; in assay [2] it was 98.4%; in assay [3], 103%; in assay [4], 103%; in assay [5] it was 92%; in assay [6], 96.2%. Further, the values for the growth in assay [7] and in assay [8] were 116% and 103%, respectively.

For the molecule `O=C(c1ccccc1)C(CN1CCCCC1)c1ccccc1` (centres undefined), the growth in assay [1] is 34.9%; in assay [2], 83.8%; in assay [3] it was 23.9%; in assay [4], -82.6% (active); in assay [5], 0.432% (active); in assay [6] it was -100% (active). Further, the growth was 89% in assay [7] and 14.4% in assay [8].
